As usually defined, the inhibition is how much of the control response was suppressed.

A number with no mark means an inactive call. For part of these data: Potency and affinity values are given separately. Some of the results follow. The source made the active and inactive calls.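 Rule for the calls, unless noted: active = primary screen hit whose fluorescence ratio, in both repeats, exceeds the weak agonist control mean by 3 SD; inactive = the rest.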

Experiment [1] has as its system TRPC4 beta (transient receptor potential cation channel C4), mouse. In words: TRPC4 cation channel opening, retest – cell-based, Fluo4 calcium, HEK293 TRPC4beta/mu-opioid, duplicates, 10 µM, confirmation (AID 2426;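 active = fluorescence ratio normalized to control raised more than 50% in primary screen plus both repeat runs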;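 for activation: percent rise of integrated ratio over buffer wells lacking compound which define 0%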). As to conditions: Fluo4 calcium fluorescence, at 10 µM; hits give high values.
For experiment [2], the system named is transient receptor potential cation channel C4 beta (TRPC4), mouse. In words: TRPC4 cation channel opening, second retest – cell-based, second round, Fluo4, HEK293 TRPC4beta/mu-opioid, 1 µM, confirmation (AID 2461;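 active = primary screen active and over 50% activation in each of two duplicate runs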). As to conditions: Fluo4 calcium fluorescence, at 1 µM; hits give high values.
Experiment [3] deals with TRPC4 (transient receptor potential cation channel C4 beta), mouse. Description: potentiation of DAMGO EC20 TRPC4 response – cell-based, second round, Fluo-4, HEK293 TRPC4beta/mu-opioid, 1 µM, confirmation (AID 2554). To be noted: DAMGO EC20, Fluo-4 calcium flux, at 1 µM; hits give high values. (Calcium flux is commonly read through the fluorescence of an indicator in the cells.)

Experiment [4] concerns TRPC4 beta (transient receptor potential cation channel C4), mouse. In words: potentiation of DAMGO EC20 TRPC4 response – cell-based, Fluo-4, HEK293 TRPC4beta/mu-opioid, confirmation (AID 2555;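 active = primary screen hit whose calcium fluorescence ratio, in both repeats, exceeds the weak agonist control mean by 3 SD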). To be noted: DAMGO EC20, Fluo-4 calcium flux, at 10 µM; hits give high values.
The target of experiment [5] is Short transient receptor potential channel 4 (Mus musculus) (UniProt Q9QUQ5). Description: blockers of DAMGO-evoked TRPC4 calcium flux – cell-based, Fluo4, HEK293 TRPC4beta/mu-opioid, confirmation (AID 2636;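 active = calcium signal cut by more than 3 SD below the full-agonist control yet still positive, in both repeats and the earlier primary screen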). To be noted: at 10 µM; hits give high values.
Experiment [6] shares this target. Description: blockers of DAMGO-evoked TRPC4 calcium flux – cell-based, second round, Fluo4, HEK293 TRPC4beta/mu-opioid, 1 µM, confirmation (AID 2637;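 active = calcium signal ratio cut to more than 3 SD under the fully stimulated control mean yet still positive, in both repeats and the primary screen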). As to conditions: at 1 µM; hits give high values.
Experiment [7] shares this target. In words: calcium entry via TRPC4 opening agents – cell-based, HEK293 TRPC4/mu-opioid, Fluo-4 calcium, dose response (AID 434937;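 active = primary screen activator hit with a dose response curve and TRPC4 channel activation at any tested dose; inactive = no activation, no dose response, or not a primary hit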).
Experiment [8] shares this target. Description: potentiation of DAMGO-evoked TRPC4 calcium signal – cell-based, HEK293 TRPC4/mu-opioid, Fluo-4 calcium, EC20 DAMGO, dose response (AID 434941;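 active = earlier screen potentiator hit that boosts the TRPC4 ion channel at some dose, with a dose response; inactive = no potentiation, no dose response, or not a prior hit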;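 note: calcium entry triggered by an EC20 dose of DAMGO at the co-expressed mu-opioid receptor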).
For experiment [9] the target is unchanged. Description: block of DAMGO-driven TRPC4 calcium entry – cell-based, HEK293 TRPC4/mu-opioid, Fluo-4 calcium, dose response (AID 434942;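 active = primary screen inhibitor hit that blocks the TRPC4 channel at some tested dose, yielding a dose curve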).
The target of experiment [10] is Short transient receptor potential channel 6 (Mus musculus) (UniProt Q61143). In words: TRPC6 blockade by TRPC4 inhibitor hits – cell-based, HEK293, membrane potential dye, duplicate, selectivity assay for TRPC4 inhibitor project, confirmation (AID 434948;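 active = active in primary screen and both duplicates, each dropping signal beyond three positive-control SD with fluorescence still positive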). As to conditions: HEK293 TRPC6, membrane potential dye fluorescence, at 10 µM, stimulated with maximal-effect acetylcholine; hits give high values.

Experiment [11] has the same target. Description: TRPC6 opening by TRPC4 activator hits – cell-based, HEK293, membrane potential dye, duplicate, selectivity assay for TRPC4 activator project, confirmation (AID 434950;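 active = membrane potential signal rise above negative control mean plus 3 SD in both duplicates, also active in the earlier TRPC4 screen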;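 for activation: 0% = buffer only wells and 100% = acetylcholine maximal-effect wells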). As to conditions: HEK293 TRPC6, membrane potential fluorescence, at 10 µM; activation: hits give high values; outcome: activation.
For experiment [12] the target is unchanged. Description: positive modulators of mouse TRPC6 channel – HEK293 cells, membrane potential dye, duplicate, selectivity assay for TRPC4 potentiator project, confirmation (AID 434952;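 active = compound raising the membrane signal above positive-control mean plus 3 SD in both repeats, and a primary screen hit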). As to conditions: HEK293 TRPC6, membrane potential dye fluorescence, at 10 µM, maximal acetylcholine added after compound; hits give high values.
Experiment [13] has as its target Short transient receptor potential channel 4 (Mus musculus) (UniProt Q9QUQ5). In words: calcium flux activators in TRPC4/5HT1a cells, counter-screen for TRPC4 activator project, cell-based, second counter screen, HEK293 TRPC4/5HT1a, Fluo-4 (AID 434977;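 active = calcium signal rise above buffer-control mean plus 5 SD in both duplicates, and also a hit in the primary screen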;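 for activation: plate controls were assay buffer for no effect and maximal serotonin response for full effect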). To be noted: Fluo-4 calcium flux, at 10 µM; hits give high values.
A short description of experiment [14]: serotonin-gated TRPC4 signal block – cell-based, second counter screen, HEK293 TRPC4/5HT1a, Fluo-4, counter-screen for TRPC4 inhibitor project, confirmation (AID 434978;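 active = primary screen active whose calcium signal fell more than 3 SD beyond the full-serotonin control mean in both duplicate plates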;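 for outcome: serotonin given first at submaximal then at maximal dose after compound preincubation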). To be noted: Fluo-4 calcium flux, at 10 µM, serotonin added to trigger calcium flux; hits give high values.
Experiment [15] has as its system TRPC4 (mouse), co-expressed with 5HT1a in HEK293. Description: enhancement of serotonin-evoked TRPC4 response – cell-based, second counter screen, HEK293 TRPC4/5HT1a, Fluo-4, counter-screen for TRPC4 potentiator project, confirmation (AID 434979;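 active = signal rise over 3 SD above mean of control wells given weak agonist, in both repeats and first screen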). As to conditions: Fluo-4 calcium flux, at 10 µM, serotonin added at its EC20 dose; hits give high values. Background: A counterscreen serves to expose hits that act by an unwanted route or on another target.

Experiment [16] is described as follows: nonspecific calcium rise without TRPC4 – cell-based, HEK293 mu-opioid receptor line, counter-screen for TRPC4 activator project, confirmation (AID 449723;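 active = hit in primary screen, with calcium signal over 5 SD above buffer well mean in both duplicates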;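 note: counter screen cells carry the mu-opioid receptor alone and lack TRPC4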). To be noted: HEK293 mu-opioid cells, Fluo-4 calcium fluorescence, at 10 µM; hits give high values.
A short description of experiment [17]: nonspecific potentiation of DAMGO calcium response – cell-based, HEK293 mu-opioid receptor line, counter-screen for TRPC4 allosteric potentiator project, confirmation (AID 449724;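 active = calcium signal rise more than 3 SD above the low-dose agonist control mean, in both duplicate plates and the primary screen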;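 note: HEK293 cells carrying mu-opioid receptor only with no TRPC4 channel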). To be noted: HEK293 mu-opioid receptor cells, Fluo-4 calcium flux, at 10 µM, compound added before EC20 DAMGO stimulus; hits give high values.
Experiment [18] in a line: parental CHO-K1 cell activation, no KCNQ2 – FluxOR thallium flux, duplicate, counter-screen for KCNQ2 potentiator project, confirmation (AID 2282;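 active = signal rise of at least 3 SD above the untreated control mean, in both duplicate wells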;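 note: counter screen of KCNQ2 potentiator hits so any rise reflects channel-independent effects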). To be noted: parental CHO-K1 cells, FluxOR thallium flux fluorescence; at 10 µM; hits give high values; zero = vehicle mean+3SD, 100% = vehicle-minus-blank window.

Sequence of Short transient receptor potential channel 4 (Mus musculus) (Q9QUQ5 whole entry, looked up): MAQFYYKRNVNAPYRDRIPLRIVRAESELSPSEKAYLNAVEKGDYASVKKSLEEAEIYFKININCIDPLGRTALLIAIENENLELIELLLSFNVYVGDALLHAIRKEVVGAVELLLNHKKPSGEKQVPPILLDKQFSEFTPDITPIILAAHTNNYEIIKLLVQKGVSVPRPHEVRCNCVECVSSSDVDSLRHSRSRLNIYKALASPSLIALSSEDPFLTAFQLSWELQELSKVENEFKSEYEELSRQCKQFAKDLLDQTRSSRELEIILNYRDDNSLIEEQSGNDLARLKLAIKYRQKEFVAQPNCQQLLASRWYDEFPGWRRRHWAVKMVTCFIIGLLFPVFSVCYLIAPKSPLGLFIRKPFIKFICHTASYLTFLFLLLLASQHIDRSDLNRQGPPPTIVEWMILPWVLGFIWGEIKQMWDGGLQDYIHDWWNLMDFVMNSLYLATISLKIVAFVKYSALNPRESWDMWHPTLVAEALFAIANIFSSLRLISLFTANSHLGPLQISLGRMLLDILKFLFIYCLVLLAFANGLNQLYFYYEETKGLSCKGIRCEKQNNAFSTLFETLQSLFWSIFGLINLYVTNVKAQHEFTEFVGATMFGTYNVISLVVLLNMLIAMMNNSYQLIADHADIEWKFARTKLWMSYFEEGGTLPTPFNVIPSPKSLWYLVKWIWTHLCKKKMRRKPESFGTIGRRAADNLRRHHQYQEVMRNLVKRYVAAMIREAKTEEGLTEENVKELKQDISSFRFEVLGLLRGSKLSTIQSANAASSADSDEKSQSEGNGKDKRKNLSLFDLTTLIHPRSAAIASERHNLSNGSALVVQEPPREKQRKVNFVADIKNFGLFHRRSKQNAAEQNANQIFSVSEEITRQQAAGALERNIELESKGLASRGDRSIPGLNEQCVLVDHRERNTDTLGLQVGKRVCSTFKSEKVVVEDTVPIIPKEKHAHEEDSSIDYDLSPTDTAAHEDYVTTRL
Sequence of Short transient receptor potential channel 6 (Mus musculus) (Q61143 whole entry, looked up): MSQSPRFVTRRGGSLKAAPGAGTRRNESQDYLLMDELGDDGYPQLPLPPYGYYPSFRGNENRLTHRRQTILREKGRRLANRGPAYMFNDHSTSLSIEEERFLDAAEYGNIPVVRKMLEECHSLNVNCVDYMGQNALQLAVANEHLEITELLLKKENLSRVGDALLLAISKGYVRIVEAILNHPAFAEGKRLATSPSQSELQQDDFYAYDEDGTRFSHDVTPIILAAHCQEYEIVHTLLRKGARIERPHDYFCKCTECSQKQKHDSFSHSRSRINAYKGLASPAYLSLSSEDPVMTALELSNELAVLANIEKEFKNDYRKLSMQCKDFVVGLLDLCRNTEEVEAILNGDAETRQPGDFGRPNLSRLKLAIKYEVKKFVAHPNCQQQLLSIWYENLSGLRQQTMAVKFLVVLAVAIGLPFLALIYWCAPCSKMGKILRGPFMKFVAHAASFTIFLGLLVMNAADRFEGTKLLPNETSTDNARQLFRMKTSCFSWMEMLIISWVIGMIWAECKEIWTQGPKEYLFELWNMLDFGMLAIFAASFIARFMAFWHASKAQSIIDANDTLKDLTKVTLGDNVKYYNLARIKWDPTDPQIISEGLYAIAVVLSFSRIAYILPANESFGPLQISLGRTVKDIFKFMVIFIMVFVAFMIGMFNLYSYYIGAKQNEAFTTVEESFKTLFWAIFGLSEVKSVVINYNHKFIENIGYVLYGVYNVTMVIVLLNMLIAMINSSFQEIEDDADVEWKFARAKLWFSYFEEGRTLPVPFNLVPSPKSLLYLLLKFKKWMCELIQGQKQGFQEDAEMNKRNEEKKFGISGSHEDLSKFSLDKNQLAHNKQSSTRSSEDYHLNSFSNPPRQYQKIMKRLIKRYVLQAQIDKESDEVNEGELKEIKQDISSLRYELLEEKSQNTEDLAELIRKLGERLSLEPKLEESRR

With `CCc1ccc(-c2nn(-c3ccccc3)cc2CSC(=N)N)cc1`, the activation in experiment [1] is 125% (active); in experiment [13], 43.7% (active); in [16], 24.4% (active). The outcome in [2], in experiment [3], in experiment [4], in [5], in [6] and in experiment [7] was inactive. The result in [8], in experiment [9], in [10], in experiment [11], in experiment [12] and in experiment [14] was inactive. The outcome in experiment [15] and in experiment [17] was inactive.

For the molecule `O=C(COC(=O)CSc1ccc([N+](=O)[O-])cc1)NCCCc1ccccc1`, the result in [1], in experiment [2], in [3], in [4], in experiment [5] and in [6] was inactive. Besides, the outcome in experiment [7], in experiment [8], in experiment [9], in experiment [10], in experiment [11] and in experiment [12] was inactive. Also, the result in experiment [13], in experiment [14], in experiment [15], in experiment [16] and in experiment [17] was inactive.

Take `CN(C)CCCNc1ncnc2c1cnn2-c1ccccc1`: the outcome in experiment [1], in [2], in experiment [5], in experiment [6], in experiment [7] and in experiment [8] was inactive. Further, the result in [9], in experiment [10], in [11], in experiment [12], in experiment [13] and in experiment [14] was inactive. For the same molecule, the outcome in [16] and in experiment [17] was inactive. Besides, the potentiation is 16% (active) in experiment [3], 17% (active) in experiment [4] and 28.6% (active) in experiment [15].

As for `COc1cc(CN2CCC(CO)(CCOc3ccccc3)CC2)cc(OC)c1`, the result in experiment [1], in experiment [2], in experiment [3], in experiment [4], in experiment [6] and in experiment [7] was inactive. Also, the outcome in experiment [8], in experiment [9], in experiment [10], in experiment [11], in experiment [12] and in experiment [13] was inactive. Besides, the result in experiment [15], in [16] and in experiment [17] was inactive. For the same molecule, the inhibition in experiment [5] was 87% (active); in experiment [14], 43.6% (active).

As for `O=C(Cc1cccs1)Nc1nc(-c2ccc(F)cc2F)cs1`, the outcome in [1], in experiment [2], in experiment [5], in [6], in [7] and in experiment [8] was inactive. Besides, the result in experiment [9], in [10], in experiment [11], in experiment [12], in experiment [13] and in [14] was inactive. For the same molecule, the outcome in experiment [16] and in experiment [17] was inactive. Further, the values for the potentiation in experiment [3], in [4] and in experiment [15] were 24% (active), 65% (active) and 91.9% (active), respectively.

With `O=c1c2cc(Br)ccc2nc(-c2cccc(Cl)c2)n1O`, the activity increase over 3SD of controls in [18] was -14.4%. Besides, the activation is 223% (active) in [1], 38.5% (active) in [11], 63.4% (active) in experiment [13] and 20.3% (active) in [16]. Also, the outcome in experiment [2], in experiment [3], in experiment [4], in experiment [5], in experiment [6] and in experiment [8] was inactive. The outcome in experiment [9], in [10], in [12], in experiment [14], in experiment [15] and in experiment [17] was inactive.

Source of the values: PubChem BioAssay.
